Data on 8 compounds can be found in PubChem BioAssay (NCI).

The panel holds about 83,000 compounds, 20% with a hit somewhere; the sample as a whole holds those more often.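 Single-concentration screen, 48 h exposure, 96-well plates. Endpoint: percent growth. Below 10 = active.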 A number with no mark means an inactive call. Activity calls are given as the source filed them.

Some test systems named below: HCT-15 colon; HT29 colon; SNB-75 CNS; SNB-19 CNS; U251 CNS; PC-3 prostate; SK-MEL-5 melanoma; UACC-62 melanoma; LOX IMVI melanoma; SK-MEL-28 melanoma; SK-MEL-2 melanoma; SN12C renal; UO-31 renal; TK-10 renal; ACHN renal; CAKI-1 renal; A498 renal; MOLT-4 leukemia; CCRF-CEM leukemia.
What all share (assay): NCI-60 one-dose screen, 48 h (100 = growth as untreated, 0 = no growth, -100 = all killed)
Conditions in all cases: 10 µM unless noted

For the compound `CCCCCCCCCCCCCCCCC(Br)C(=O)O` (stereo not given), the growth in the assay on HCT-15 colon was 83%; with HT29 colon, 108%; in the assay with SNB-75 CNS, 86.5%; with SNB-19 CNS it was 105%; in the assay on U251 CNS, 102%; in the assay on PC-3 prostate, 103%. In addition, the growth with SK-MEL-5 melanoma is 103%; with UACC-62 melanoma, 105%; in the assay on LOX IMVI melanoma, 106%; with SK-MEL-28 melanoma it was 100%; in the assay on SK-MEL-2 melanoma, 94.4%; in the assay on SN12C renal it was 102%. Besides, the growth with UO-31 renal is 87.9%; in the assay with TK-10 renal, 116%; in the assay with ACHN renal it was 96.6%; in the assay on CAKI-1 renal it was 101%; in the assay on A498 renal, 94.7%; with MOLT-4 leukemia it was 97.5%.
On to `O=C(CCC(=O)OC1CCCC1)OC1CCCC1`, for which the growth in the assay with HCT-15 colon was 93.6%; with HT29 colon it was 98.3%; in the assay with SNB-75 CNS, 77.3%; in the assay with SNB-19 CNS, 96.6%; with U251 CNS it was 92.2%; in the assay with PC-3 prostate, 93.8%. The growth is 99.3% in the assay with SK-MEL-5 melanoma; 103% in the assay with UACC-62 melanoma; 105% in the assay on LOX IMVI melanoma; 99.3% in the assay on SK-MEL-28 melanoma; 93.2% in the assay on SK-MEL-2 melanoma; 107% in the assay on SN12C renal. Further, the growth in the assay on UO-31 renal was 90.4%; in the assay with TK-10 renal, 97.8%; in the assay with ACHN renal, 95%; in the assay with CAKI-1 renal, 95.8%; in the assay on A498 renal, 101%; in the assay on MOLT-4 leukemia, 89.9%.
Regarding `CCCOC(=O)C1(O)CCCC1`, the growth is 93.9% in the assay with HCT-15 colon; 96.3% in the assay with HT29 colon; 80.9% in the assay with SNB-75 CNS; 108% with SNB-19 CNS; 104% in the assay with U251 CNS; 96.9% with PC-3 prostate. Moreover, the growth in the assay with SK-MEL-5 melanoma is 99.4%; with UACC-62 melanoma, 105%; in the assay on LOX IMVI melanoma, 108%; with SK-MEL-28 melanoma it was 99.2%; in the assay with SK-MEL-2 melanoma, 90.8%; in the assay with SN12C renal, 102%. For the same compound, the growth is 90.6% with UO-31 renal; 98.8% in the assay on TK-10 renal; 94% in the assay with ACHN renal; 102% in the assay with CAKI-1 renal; 103% with A498 renal; 93.1% in the assay on MOLT-4 leukemia.
For the compound `Cn1c(-c2nonc2NC(=O)c2ccc(F)cc2)nc2ccccc21`, the growth is 103% with HCT-15 colon; 101% in the assay with HT29 colon; 100% in the assay with SNB-75 CNS; 110% with SNB-19 CNS; 108% in the assay with U251 CNS; 101% in the assay on PC-3 prostate. The growth in the assay with SK-MEL-5 melanoma was 97.2%; in the assay on UACC-62 melanoma it was 108%; with LOX IMVI melanoma, 97.8%; in the assay with SK-MEL-28 melanoma, 110%; in the assay on SK-MEL-2 melanoma, 112%; in the assay with SN12C renal it was 102%. Also, the growth in the assay with UO-31 renal was 91.2%; with TK-10 renal it was 124%; with ACHN renal, 112%; in the assay on CAKI-1 renal, 105%; in the assay with A498 renal, 85.6%; in the assay on MOLT-4 leukemia, -1.74% (active).
As for `O=C(CCl)NCCNc1nccc(Nc2ccc(S(=O)(=O)Nc3ccccn3)cc2)n1`, the growth was 4.99% (active) in the assay on HCT-15 colon; 4.37% (active) with HT29 colon; 32.5% in the assay with SNB-75 CNS; 17.4% in the assay with SNB-19 CNS; -68.1% (active) in the assay with U251 CNS; 36.3% in the assay on PC-3 prostate. In addition, the growth in the assay with SK-MEL-5 melanoma was -41.6% (active); with UACC-62 melanoma it was 5.42% (active); in the assay on LOX IMVI melanoma, -64.1% (active); with SK-MEL-28 melanoma, 38%; with SK-MEL-2 melanoma it was 32.8%; with SN12C renal it was 13.5%. For the same compound, the growth in the assay with UO-31 renal is 47.4%; with TK-10 renal, 50%; in the assay with ACHN renal, 25.6%; in the assay with CAKI-1 renal, 10.3%; in the assay on CCRF-CEM leukemia, 12.3%; in the assay on MOLT-4 leukemia it was 23.8%.
Consider `C[C@]12CC[C@@H]3c4cc(O)c(O)cc4CC[C@H]3[C@@H]1CC[C@@H]2O`, for which the growth with HCT-15 colon was 30%; with HT29 colon, 96.4%; in the assay on SNB-75 CNS, -14.5% (active); in the assay on SNB-19 CNS, 66.1%; in the assay on U251 CNS it was 35.8%; in the assay with PC-3 prostate it was 58.6%. Moreover, the growth in the assay with SK-MEL-5 melanoma was 26.5%; in the assay on UACC-62 melanoma, 33.8%; with LOX IMVI melanoma, 40%; with SK-MEL-28 melanoma, 39.6%; in the assay with SK-MEL-2 melanoma, -16.8% (active); in the assay on SN12C renal, 50.7%. Also, the growth is 41.4% in the assay with UO-31 renal; 87.5% in the assay on TK-10 renal; 42.9% in the assay on ACHN renal; 33.3% in the assay on CAKI-1 renal; 100% in the assay with A498 renal; 29.1% in the assay with MOLT-4 leukemia.
Regarding `c1ccc2nc(-c3ccc4ccccc4n3)ccc2c1`, the growth with HCT-15 colon was 104%; with HT29 colon, 105%; with SNB-75 CNS it was 85.6%; in the assay on SNB-19 CNS it was 105%; in the assay on U251 CNS it was 95.8%; with PC-3 prostate it was 84.5%. For the same compound, the growth was 88.9% in the assay with SK-MEL-5 melanoma; 97% in the assay with UACC-62 melanoma; 92.2% in the assay on LOX IMVI melanoma; 106% in the assay on SK-MEL-28 melanoma; 88% in the assay with SK-MEL-2 melanoma; 95.9% in the assay with SN12C renal. Further, the growth was 78.4% in the assay on UO-31 renal; 116% in the assay with TK-10 renal; 96.4% in the assay with ACHN renal; 83.2% in the assay on CAKI-1 renal; 97.3% with A498 renal; 88.3% with MOLT-4 leukemia.
Take `O=C(c1ccccc1)C(Cl)C(Cl)c1ccccc1` (stereo not given): the growth in the assay with HCT-15 colon is -7.84% (active); with HT29 colon, 20.4%; in the assay with SNB-75 CNS it was 70.7%; in the assay with SNB-19 CNS it was 92%; with U251 CNS, 78%; in the assay with PC-3 prostate, 83%. Also, the growth in the assay on SK-MEL-5 melanoma was 88.8%; in the assay with UACC-62 melanoma, 0.557% (active); in the assay with LOX IMVI melanoma it was -64.9% (active); with SK-MEL-28 melanoma, 67.3%; in the assay on SK-MEL-2 melanoma it was 96.3%; in the assay with SN12C renal, -13.9% (active). Further, the growth in the assay with UO-31 renal was -50.5% (active); in the assay on TK-10 renal, -8.89% (active); in the assay with ACHN renal it was -71.5% (active); in the assay with CAKI-1 renal, 38%; in the assay on A498 renal, 103%; in the assay with CCRF-CEM leukemia, 5.75% (active). Further, the growth in the assay on MOLT-4 leukemia is 25.9%.
